Inconclusive results are not listed. Activity calls are given as the source filed them. The call rests on the fitted dose curve; in most records, active means well fitted curve in the direction sought with a large enough effect; inconclusive means small, poorly fitted or top-dose-only effect, or another doubt; inactive means no such curve, though single readings can be large; an effect the other way counts as inactive or inconclusive.

Test [1] concerns Zika virus NS2B-NS3 protease. The test can be described thus: Primary screen GU AMC qHTS for Zika virus inhibitors (AID 1347154). Further: nearly all actives have a fitted effect of over 70% in size. Further: potency means the concentration at half of the fitted maximal effect. Put shortly: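 Unlinked Zika NS2B hydrophilic domain/NS3 protease domain noncovalent complex (25 nM final) in 10 mM Tris-HCl pH 8.0, 0.01% Tween 20, with AMC peptide substrate. Fluorescence (ex 340, em 450 nm) change over 15 min, room temperature; percent inhibition fitted to 4-parameter Hill equation.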
For orientation: In qHTS, concentration-response curves come from the screen itself.

The subject of test [2] is Zika virus NS2B-NS3 protease (linked construct). The test can be described thus: Confirmatory screen NINDS AMC qHTS for Zika virus inhibitors (AID 1347152). Further: nearly all actives have a fitted effect of over 70% in size. Further: potency means the concentration at half of the fitted maximal effect. In outline:
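Linked NS2B-NS3 protease, 1 nM, in 10 mM Tris-HCl pH 8.0, 0.01% Tween 20; compounds preincubated 15 min at room temperature. Nle-KRR-AMC 10 microM (Km 18.3 µM); 15-min fluorescence change (340/450 nm) fitted to 4-parameter Hill.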

The test system of test [3] is Zika virus NS2B-NS3 protease (unlinked complex). Kind of test: Confirmatory screen GU AMC qHTS for Zika virus inhibitors (AID 1347153). Further: nearly all actives have a fitted effect of over 70% in size. Further: potency means the concentration at half of the fitted maximal effect. In outline: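 Unlinked enzyme 25 nM, Tris pH 8.0/0.01% Tween 20; cpd 15 min RT, dark; + AMC substrate 10 µM (Km 18.3 µM); 340/450 nm read at t0 and 15 min; % inhibition → 4-param fit.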
Test [4] in a line: Confirmatory screen GU Rhodamine qHTS for Zika virus inhibitors qHTS (AID 1347157). Further: potency means the concentration at half of the fitted maximal effect; nearly all actives have a fitted effect of over 70% in size. In outline:
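Unlinked NS2B/NS3, 25 nM; Rhod110 peptide, 1.5 microM; compounds, up to 114 microM. Reaction run 15 min at RT in 10 mM Tris-HCl pH 8.0, 0.01% Tween 20; kinetic fluorescence change fitted with a 4-parameter Hill model.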

A short description of test [5]: ZIKV-mCherry secondary qHTS for Zika virus inhibitors (AID 1347158). Further: top concentration of the series differs between compounds. Put shortly: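 Vero cells (5,000/well) were given compound, then infected with ZIKV-mCherry at MOI 1 for 48–72 h at 37 °C. After PFA fixation and Hoechst staining, imaging gave percent mCherry-positive cells. The positivity threshold was RFU above 450, 3 SD over negative controls.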
Test [6] deals with Zika virus NS2B-NS3 protease (unlinked complex). Kind of test: Primary screen GU Rhodamine qHTS for Zika virus inhibitors: Unlinked NS2B-NS3 protease assay (AID 1347159). Further: nearly all actives have a fitted effect of over 60% in size. Further: potency means the concentration at half of the fitted maximal effect. Put shortly:
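Compounds, tested up to 114 microM, were incubated for 15 minutes with 25 nM unlinked NS2B-NS3 protease at pH 8.0. Cleavage of 1.5 microM Rhodamine110 substrate was then followed by fluorescence for 15 minutes.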

The nature of test [7]: Confirmatory screen NINDS Rhodamine qHTS for Zika virus inhibitors (AID 1347161). Further: nearly all actives have a fitted effect of over 60% in size. Further: potency means the concentration at half of the fitted maximal effect. Put shortly: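 qHTS dose-response: 25 nM linked protease, pH 8.0 Tris/Tween buffer, cpd titration, 15 min RT preinc, 1.5 microM Rhod110 peptide, 15 min reaction (~15% conversion), Ex480/Em540; 4-parameter Hill fit.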
Test [8] concerns Zika virus NS2B-NS3 protease (linked). The test can be described thus: 384 well plate NINDS AMC confirmatory qHTS for Zika virus inhibitors (AID 1347163). Further: nearly all actives have a fitted effect of over 50% in size. Further: potency means the concentration at half of the fitted maximal effect. In outline: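 Linked NS2B-NS3 protease (final 5 nM, 30 nM or 60 nM) was preincubated with compounds (final up to 1 mM) for ~15 minutes. Ac-VKTGKR-AMC substrate (final 30 microM) then reacted for 25 minutes at room temperature in the dark. Fluorescence (ex 355/em 460 nm) was normalized to no-enzyme and no-inhibitor controls.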

In a further test the target is Furin (Homo sapiens) (UniProt P09958). The test can be described thus: Furin counterscreen qHTS for Zika virus inhibitors (AID 1347149). In outline:
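Fluorogenic cleavage of BOC-RVRR-AMC (2 microM final, Km ~15 µM) was monitored (ex 340, em 450 nm) at 37C after 15 min RT preincubation of 5 nM furin with compounds in HEPES pH 7.0 buffer with CaCl2 and Triton X-100. Percent inhibition was fitted to a 4-parameter Hill curve.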
(In general: Counterscreens check selectivity or assay interference.)

For test [9], the system named is Zika virus NS2B-NS3 protease (linked construct). The test can be described thus: Primary screen NINDS Rhodamine qHTS for Zika virus inhibitors (AID 1347160). Further: nearly all actives have a fitted effect of over 55% in size. Further: potency means the concentration at half of the fitted maximal effect. Put shortly:
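Percent inhibition, normalized to uninhibited and enzyme-free controls, is fitted to a 4-parameter Hill equation. Fluorescence change comes from a 15-min cleavage of 1.5 microM bis-peptide Rhodamine110 substrate by 25 nM linked NS2B-NS3 at room temperature.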

Test [10] in a line: qHTS of pediatric cancer cell lines to identify multiple opportunities for drug repurposing: Confirmatory screen for Rh18 cells (AID 1347125). Further: nearly all actives have a fitted effect of over 55% in size. Put shortly: (§1)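 Cells (500-1,000/well) in growth media were settled 5 h at 37 degrees C, then given compounds for 48 h. Viability was read as CellTiter-Glo luminescence. Primary runs used MIPE at 11 points (0.78 nM-46 µM) and NPC at 8 points (0.59 nM-46 µM); follow-ups used 11 points.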

A short description of test [11]: qHTS of pediatric cancer cell lines to identify multiple opportunities for drug repurposing: Confirmatory screen for Rh30 cells (AID 1347126). Further: potency means the concentration at half of the fitted maximal effect; nearly all actives have a fitted effect of over 55% in size. In outline: as §1
Test [12] in a line: qHTS of pediatric cancer cell lines to identify multiple opportunities for drug repurposing: Confirmatory screen for Saos-2 cells (AID 1347127). Further: nearly all actives have a fitted effect of over 60% in size. Put shortly:
as §1

Test [13] in a line: qHTS of pediatric cancer cell lines to identify multiple opportunities for drug repurposing: Confirmatory screen for OHS-50 cells (AID 1347128).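 Further: compound exposure lasted 48 h at 37 degrees C; nearly all actives have a fitted effect of over 55% in size.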 Put shortly: as §1
Test [14] in a line: qHTS of pediatric cancer cell lines to identify multiple opportunities for drug repurposing: Confirmatory screen for SK-N-SH cells (AID 1347129).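 Further: cells exposed to compound for 48 h before viability read; nearly all actives have a fitted effect of over 60% in size.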 Further: potency means the concentration at half of the fitted maximal effect. In outline:
as §1

Sequence of Furin (Homo sapiens) (P09958 whole entry, looked up): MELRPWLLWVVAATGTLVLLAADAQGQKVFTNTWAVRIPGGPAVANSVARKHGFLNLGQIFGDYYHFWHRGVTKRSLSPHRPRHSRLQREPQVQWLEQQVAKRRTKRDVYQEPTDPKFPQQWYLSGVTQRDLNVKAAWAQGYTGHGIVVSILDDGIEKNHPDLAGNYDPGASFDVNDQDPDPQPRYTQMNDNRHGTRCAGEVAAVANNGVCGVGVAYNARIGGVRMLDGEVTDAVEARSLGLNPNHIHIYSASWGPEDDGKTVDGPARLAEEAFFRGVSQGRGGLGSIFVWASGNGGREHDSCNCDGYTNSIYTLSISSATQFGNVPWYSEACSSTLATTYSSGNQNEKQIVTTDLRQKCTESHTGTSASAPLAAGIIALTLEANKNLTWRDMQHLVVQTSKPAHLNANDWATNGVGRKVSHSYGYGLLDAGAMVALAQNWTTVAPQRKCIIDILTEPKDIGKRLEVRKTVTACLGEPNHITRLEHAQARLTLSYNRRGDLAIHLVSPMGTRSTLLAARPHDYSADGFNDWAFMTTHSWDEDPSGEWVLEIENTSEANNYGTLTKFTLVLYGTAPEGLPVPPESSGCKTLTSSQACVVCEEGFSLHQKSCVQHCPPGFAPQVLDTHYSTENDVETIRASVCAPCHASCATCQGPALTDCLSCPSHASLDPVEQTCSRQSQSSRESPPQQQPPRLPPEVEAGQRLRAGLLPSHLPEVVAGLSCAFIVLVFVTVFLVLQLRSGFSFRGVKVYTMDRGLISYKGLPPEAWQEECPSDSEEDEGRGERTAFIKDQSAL

For `CNC(=O)[C@H](Cc1ccccc1)NC(=O)[C@H](CC(C)C)[C@H](CSc1cccs1)C(=O)NO`, in [1], the Potency entry was “inactive”.
Regarding `COc1cc(Nc2nc3ccccc3nc2NS(=O)(=O)c2ccc(NC(=O)c3ccc(C)c(OC)c3)cc2)cc(OC)c1`, the Potency in [2] was 6.98 µM (active); in test [3], 5.55 µM (active); in test [4], 1.39 µM (active); in test [6], 1.78 µM (active); in test [7], 1.39 µM (active). The Potency entry in [1] and in test [8] was “inactive” throughout. The call in [5] was inactive.
In the case of `CCC[C@@H](NC(=O)[C@@H]1[C@H]2CCC[C@@H]2CN1C(=O)[C@@H](NC(=O)[C@@H](NC(=O)c1cnccn1)C1CCCCC1)C(C)(C)C)C(=O)C(=O)NC1CC1`, the Potency entry in [1] was “inactive”.
Consider `C[C@H]1COC2=C1C(=O)C(=O)c1c2ccc2c1CCCC2(C)C`, for which the Potency in test [3] was 21.5 µM (active); in [7], 7.84 µM (active). The call in test [5] was inactive.
For `CCCCC[C@H](O)C=C[C@H]1[C@H](O)CC(=O)[C@H]1CCCCCCC(=O)O`, the Potency entry (with Furin (Homo sapiens); in test [2]; in test [3]; in test [7]) was “inactive” in each case.
As for `Fc1ccc(C(c2ccc(F)cc2)N2CCN(CC=Cc3ccccc3)CC2)cc1`, the Potency result (with Furin (Homo sapiens); in test [2]; in [3]; in test [7]) was “inactive” throughout.
`O=S(=O)(O)c1ccc2cc(N=Nc3cc(S(=O)(=O)O)c4cccnc4c3O)ccc2c1`: the Potency entry in the test with Furin (Homo sapiens) is “inactive”. For the same compound, the Potency was 1.39 µM (active) in test [4]; 0.794 µM (active) in test [6]; 1.26 µM (active) in [9]; 1.39 µM (active) in test [7]; 79.4 µM (active) in test [8].
`Cc1ccccc1-n1c(Cn2nc(-c3cccc(O)c3)c3c(N)ncnc32)nc2cccc(C)c2c1=O`: the Potency entry in [10], in test [12], in test [13], in test [14], in [1] and in test [6] was “inactive” each time. In [9], the Potency result is “inactive”. The Potency in test [11] was 13.1 µM (active).
On to `COc1cc2nccc(Oc3ccc(NC(=O)Nc4cc(C)on4)c(Cl)c3)c2cc1OC`, for which, in [14], the Potency was 9.35 µM (active). The Potency entry in test [1] and in test [6] was “inactive” in each case.
Regarding `O=C1CN2Cc3c(ccc(Cl)c3Cl)N=C2N1`, the Potency entry in test [1] is “inactive”.
`COc1ccc(C=CC(=O)Nc2ccccc2C(=O)O)cc1OC`: in [1], the Potency result is “inactive”.
Take `O=c1cc(-c2ccc(O)c(O)c2)oc2cc(O)cc(O)c12`: the Potency entry (in the test with Furin (Homo sapiens); in test [1]) was “inactive” throughout. In addition, in test [5], the result was inactive. In addition, the Potency in test [7] was 28.2 µM (active); in test [8], 70.8 µM (active).
On to `N#CC1(c2cccc(C(=O)Nc3cc(Oc4ccc5nc(NC(=O)C6CC6)sc5n4)ccc3F)c2Cl)CC1`, for which the Potency result (with Furin (Homo sapiens); in test [2]; in test [3]; in test [9]) was “inactive” in each case. Further, the Potency was 21.5 µM (active) in test [1], 22.1 µM (active) in test [4] and 22.4 µM (active) in [6].
As for `CN[C@H]1[C@@H](O[C@@H]2[C@H](O[C@@H]3[C@@H](O)[C@@H](O)[C@@H](N=C(N)N)[C@@H](O)[C@@H]3N=C(N)N)O[C@H](C)[C@@]2(O)C=O)O[C@@H](CO)[C@@H](O)[C@H]1O`, the Potency entry in test [1] was “inactive”.
Same read-out and setting: under `COc1c(C)cnc(Cn2cnc3c(Cl)nc(N)nc32)c1C` stands “inactive”; under `O=C1CCCC(=O)C1C(=O)c1ccc(C(F)(F)F)cc1[N+](=O)[O-]`, “inactive”; under `CCc1cc(-c2n[nH]c(C)c2-c2ccc3c(c2)OCCO3)c(O)cc1O`, “inactive”.
Same read-out and setting: then `C[C@@H](O)[C@H]1C(=O)N2C(C(=O)OCOC(=O)C(C)(C)C)=C(SC3CN(C4=NCCS4)C3)[C@H](C)[C@H]12`, with “inactive”; and `C[C@@H]1CC=CC=CC=CC=C[C@@H](O[C@@H]2O[C@H](C)[C@@H](O)[C@H](N)[C@H]2O)C[C@@H]2O[C@](O)(C[C@@H](O)C[C@@H]3O[C@@H]3C=CC(=O)O1)C[C@H](O)[C@@H]2C(=O)O`, with “inactive”; and `CNC1[C@H](O)C(O[C@@H]2C(O)C(O[C@H]3O[C@H]([C@@H](C)NC)CC[C@H]3N)[C@@H](N)C[C@H]2N)OC[C@]1(C)O` (some centres not stated), with “inactive”.
The same measure, in the same setting: under `COc1cc(N2CCN(C)CC2)ccc1Nc1nc(N)c(C(=O)c2c(Cl)cccc2Cl)s1` stands “inactive”; under `CC(NCCc1ccc(O)cc1)C(O)c1ccc(O)cc1` (configuration not stated), “inactive”; under `CCCCCOC(=O)Nc1nc(=O)n([C@@H]2O[C@H](C)[C@@H](O)C2O)cc1F` (some centres not stated), “inactive”.

The values above are taken from PubChem BioAssay (NCATS).
